# According to publication PMC4666376, “Characterisation of aptamer–target interactions by branched selection and high-throughput sequencing of SELEX pools”:
# Molecular target: PAI-1 wild type, active (human, UniProt P05121 24-402)
# Assay: branched SELEX with high-throughput sequencing; PAI-1 immobilised on monoclonal anti-PAI-1 antibody mAb-1; HBS (10 mM HEPES pH 7.4, 140 mM NaCl), 2 mM MgCl2, 2 mM CaCl2, 0.1% BSA; RNA pool 100 nM; PAI-1 captured on antibody-coated wells; 45 min; binding temperature not stated (PAI-1 capture at room temperature); high values mean tight binding;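 further: Pool frequency after one selection round with this target divided by frequency before selection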
# Conditions: protein: recombinant; tags: N-terminal His6; structured_RNA; 2'-F pyrimidines
# PAI-1 wild type, active, sequence (P05121 24-402): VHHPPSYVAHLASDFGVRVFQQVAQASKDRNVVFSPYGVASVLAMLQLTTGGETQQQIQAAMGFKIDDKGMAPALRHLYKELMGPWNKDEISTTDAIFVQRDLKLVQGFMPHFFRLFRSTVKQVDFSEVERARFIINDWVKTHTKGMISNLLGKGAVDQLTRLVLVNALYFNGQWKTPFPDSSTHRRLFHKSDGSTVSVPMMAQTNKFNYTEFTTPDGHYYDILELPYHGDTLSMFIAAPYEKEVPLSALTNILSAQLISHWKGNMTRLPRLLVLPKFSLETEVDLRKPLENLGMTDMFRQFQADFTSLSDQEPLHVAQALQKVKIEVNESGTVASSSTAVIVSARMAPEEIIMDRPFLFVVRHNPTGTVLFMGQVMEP
row,Sequence,binding signal [enrichment factor]
1,GGGGCCACCAACGACAUUUGCAAUUUAUGCAACCUUAGCGGAUUCGCUAGUUCGUUGAUAUAAAUAGUGCCCAUGGAUC,3.88
2,GGGGCCACCAACGACAUUAUACAGCCGAUCAUGUCACGUAGGCUGUGAUUAACGUUGAUAUAAAUAGUGCCCAUGGAUC,0.81
3,GGGGCCACCAACGACAUUGAACCACGUAGGCUCGUUUCUGAGCCGAUCUCGAUGUUGAUAUAAAUAGUGCCCAUGGAUC,2.66
4,GGGGCCACCAACGACAUUUACCGUCUGGGUAACCUUGUACGAUAGUACAGUUCGUUGAUAUAAAUAGUGCCCAUGGAUC,1.53
5,GGGGCCACCAACGACAUUUCACACUGUAAGGCCAUGUGCCGACUAGAAAUUGCGUUGAUAUAAAUAGUGCCCAUGGAUC,0.55
6,GGGGCCACCAACGACAUUUGCAUUUGGCAUCCAUAUCGGGCGACCGAUAGUUCGUUGAUAUAAAUAGUGCCCAUGGAUC,2.86
7,GGGGCCACCAACGACAUUGGUCACAUGACCACCGUAUGAUUUACUCAUAGUUCGUUGAUAUAAAUAGUGCCCAUGGAUC,2.36
8,GGGGCCACCAACGACAUUAACAACCCGUAGACGUCAUCGUCGAUCGCGUUAGUGUUGAUAUAAAUAGUGCCCAUGGAUC,1.35
9,GGGGCCACCAACGACAUUCCAAGAUCACUUGGACCGUGUAUUAAGUACAGUUCGUUGAUAUAAAUAGUGCCCAUGGAUC,4.62
